Screening results from PubChem.
Cycloheximide cs: affects cycloheximide protein synthesis inhibition readout, counter-screen; cell reporter, cycloheximide protein synthesis inhibition counterscreen; max response, %; 300,000 tested, 12% active; AID 2314; in the data active means max response mostly above about 13%, no sharp cut-off; inactive means mostly below about 14%; further: read at 38.3 µM for the half of the compounds with a filed dose
SARS PLP yeast: blocks SARS-CoV papain-like protease in a yeast assay | S. cerevisiae expressing SARS-CoV PLpro, growth rescue | Potency, µM (highest dose often 32.9 µM), actives largely listed as activators | 330,000 tested, 0.19% active | AID 485353; calls by dose curve; further: nearly all actives have a fitted effect of over 55% in size
Shiga inhibitor: inhibitors of Shiga toxin in Vero cells. Vero cells, Shiga toxin protein synthesis inhibition reporter. inhibition, % at 38.7 µM. 290,000 tested, 9.2% active; in the data active means inhibition mostly above about 28%, no sharp cut-off; inactive means mostly below about 43%
AmpC no deterg: blocks E. coli AmpC beta-lactamase in detergent-free assay | 330,000 tested, 0.52% active | Potency, µM (doses to about 57.1 µM), usual class: inhibitors | AID 485341 | AmpC nitrocefin hydrolysis, absorbance 480 nm, 0.0001% Triton | P00811; further: nearly all actives have a fitted effect of over 20% in size
Target sequence (P00811 whole entry, looked up): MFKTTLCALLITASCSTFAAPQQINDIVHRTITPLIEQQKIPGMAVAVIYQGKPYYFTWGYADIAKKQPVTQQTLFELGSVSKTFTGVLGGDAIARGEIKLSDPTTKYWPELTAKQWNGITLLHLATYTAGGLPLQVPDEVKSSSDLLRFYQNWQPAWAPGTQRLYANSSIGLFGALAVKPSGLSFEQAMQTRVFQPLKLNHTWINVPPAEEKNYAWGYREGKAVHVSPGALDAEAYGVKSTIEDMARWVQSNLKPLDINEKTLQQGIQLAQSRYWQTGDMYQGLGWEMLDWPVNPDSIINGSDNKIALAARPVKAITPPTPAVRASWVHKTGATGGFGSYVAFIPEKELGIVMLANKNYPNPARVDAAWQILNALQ
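20 mM phosphate pH 7.0 + 0.01% (detergent screen) or 0.0001% Triton X-100; 5.3 nM AmpC reagent; cpd preinc 15 min RT; nitrocefin (800 uM stock) to start; A480 q20 s × 4 min; Activity was normalised to no-enzyme and no-compound control wells.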
AmpC inh detg: AmpC beta-lactamase inhibition with detergent present; AmpC hydrolysis of nitrocefin, absorbance 480 nm, 0.01% Triton; Potency, µM (series often up to 114 µM), hits mostly inhibitors; 370,000 tested, 0.041% active; AID 485294; further: nearly all actives have a fitted effect of over 25% in size
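20 mM phosphate pH 7.0 + 0.01% (detergent screen) or 0.0001% Triton X-100; 5.3 nM AmpC reagent; cpd preinc 15 min RT; nitrocefin (800 uM stock) to start; A480 q20 s × 4 min; Activity was normalised to no-enzyme and no-compound control wells.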
AMA1 RON2 block: disrupts binding of P. falciparum AMA1 to RON2 | AlphaScreen AMA1-biotinylated RON2 peptide binding | Potency, µM (doses to about 58.2 µM), actives largely listed as inhibitors | 360,000 tested, 0.2% active; further: nearly all actives have a fitted effect of over 45% in size
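AMA1 (3D7) with his tag at 25 nM final met compounds first, then biotinylated RON2 peptide at 25 nM; detection used donor plus acceptor beads, 10 µg/mL apiece, read by AlphaScreen after 30 min at room temperature.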
Of the large screens only hits and unclear results are named; the others gave an inactive call. This is one part of a sample in which hits are shown more often than they occur. Unless noted, the call rests on the fitted dose curve; in most records, active means well fitted curve in the direction sought with a large enough effect; inconclusive means small, poorly fitted or top-dose-only effect, or another doubt; inactive means no such curve, though single readings can be large; an effect the other way counts as inactive or inconclusive.

CC(Cc1ccccn1)NC(=O)CCc1nnc(C2CCCCC2)o1 (stereo not drawn)	Cycloheximide cs 11
Cc1cccc(NC(=O)c2ccccc2SCc2ccc(F)cc2)n1	none (no result: Cycloheximide cs, Shiga inhibitor)
Cc1ccc(S(=O)(=O)N2CCC(C(N)=O)CC2)cc1C(=O)NC1CCCCC1	none (no result: Cycloheximide cs, Shiga inhibitor)
COc1ccccc1-c1noc(-c2ccccc2C(=O)N2CCOCC2)n1	none
C/C(=N\NC(=O)c1nn(C)cc1Br)c1cccc(NC(=O)C2CCCC2)c1	Cycloheximide cs 65, Shiga inhibitor 102
Cc1ccc(Nc2nc(N)c3ccccc3n2)cc1Cl	Cycloheximide cs 43 (no result: Shiga inhibitor)
Nc1ccc(Oc2ccccc2F)nc1	none
O=C(O)C(Cc1ccccc1)Nc1ccc([N+](=O)[O-])cc1[N+](=O)[O-] (stereo not drawn)	Cycloheximide cs 20.3
Cn1cc(CCNCc2cn[nH]c2-c2ccc(-c3ccccc3)cc2)cn1	Cycloheximide cs 31, Shiga inhibitor 54
Cc1ccc(-n2ncc3c(=O)n(CC(N)=O)cnc32)cc1C	AmpC inh detg inconclusive
O=C(Nc1ccccc1N1CCOCC1)c1ccco1	none
O=c1cc(-c2ccccc2)c2cc3c(cc2[nH]1)OCCO3	none
N#C/C(=C(/O)CSc1ccccn1)c1nc2ccccc2s1	Cycloheximide cs 25
COc1ccc(-c2nsc3c(N4CCN(S(=O)(=O)c5ccccc5)CC4)ncnc23)cc1	AmpC inh detg inconclusive (no result: AMA1 RON2 block)
Cc1ccc(C(=O)Nc2ccc3c(c2)nc(CCNC(=O)c2ccco2)n3C)cc1	Cycloheximide cs 32, Shiga inhibitor 44
Clc1cccc(CSc2ccc(-c3cccs3)nn2)c1	none (no result: Cycloheximide cs, SARS PLP yeast, Shiga inhibitor, AmpC no deterg, AMA1 RON2 block)
O=C(Nc1ccccc1)C1=C[C@H](c2ccc3c(c2)OCO3)C[C@H](OCCCCO)O1	Cycloheximide cs 47, Shiga inhibitor 117
Cn1cc(SCC(=O)Nc2ccc3c(c2)OCO3)c2ccccc21	AmpC inh detg inconclusive
C/C(=N\NC(=O)c1ccc(N/N=C(\C)c2ccncc2)cc1)c1ccncc1	none
COc1ccc(OC)c2sc(NC(=O)c3ccc(S(=O)(=O)N4CCOCC4)cc3)nc12	AmpC no deterg 7.1µM, AmpC inh detg inconclusive
Cn1c(CN2CCCC2)nc2cc(NC(=O)c3ccco3)ccc21	Cycloheximide cs 33, AmpC inh detg inconclusive
O=C(Cn1c(-c2ccccc2)c[n+]2ccsc12)c1ccccc1	none
CCc1cc2cc(C(=O)N3CCN(Cc4ccccc4)CC3)sc2s1	Cycloheximide cs 22, Shiga inhibitor 49 (no result: SARS PLP yeast, AmpC no deterg)
c1ccc(Cc2nnc(-c3ccccc3)o2)cc1	none
COc1ccc(Cl)cc1NC(=S)NNC(=O)c1cccs1	Cycloheximide cs 23, Shiga inhibitor 43
CCOC(=O)C1CCCN(C(=O)c2ccc(C)c([N+](=O)[O-])c2)C1 (stereo not drawn)	AmpC inh detg inconclusive
CCN(CC)c1ccc(NC(=O)c2sc3nc(-c4ccccc4)cn3c2C)cc1	none (no result: Cycloheximide cs, SARS PLP yeast, Shiga inhibitor, AmpC no deterg, AMA1 RON2 block)
O=C1C(NS(=O)(=O)c2cccs2)=C(N2CCN(c3cccc(C(F)(F)F)c3)CC2)C(=O)c2ccccc21	AMA1 RON2 block 10µM
CCCCC(c1nc2ccccc2[nH]1)n1c(=O)c(-c2ccccc2)nc2cc(C)c(C)cc21 (stereo not drawn)	none (no result: Cycloheximide cs, SARS PLP yeast, Shiga inhibitor, AmpC no deterg, AmpC inh detg)
CSc1ccccc1C(=O)Nc1ccc(C)c(C)c1	Cycloheximide cs 42, Shiga inhibitor 91
Cc1ccc(/C=N/N2CCN(Cc3ccccc3)CC2)s1	Cycloheximide cs 50.6, Shiga inhibitor 70.0
CC(=O)c1sc(N/N=C\c2ccccc2O)nc1C	Cycloheximide cs 30
O=C(NNC(=O)c1ccccc1[N+](=O)[O-])c1cnccn1	none
COc1ccc2oc(C(=O)Nc3nc4ccccc4[nH]3)c(C)c2c1	Cycloheximide cs 57.5, Shiga inhibitor 70.3
Brc1ccc(-c2nc(-c3ccccc3)no2)o1	Cycloheximide cs 59, Shiga inhibitor 104
Cc1cccc(NC(=O)CC2SC(=O)N(c3ccccc3)C2=O)c1 (stereo not drawn)	none
COc1ccccc1N1CCN(c2ncnc3c2oc2ccccc23)CC1	Cycloheximide cs 8.6, AmpC inh detg inconclusive
Cc1ccc(-c2nc(CSCC(=O)N3CCCC3)c(C)o2)cc1	AmpC inh detg inconclusive
CN(C(=O)COC(=O)c1nc(Cl)c(Cl)c(Cl)c1Cl)C1CCS(=O)(=O)C1 (stereo not drawn)	Cycloheximide cs 54
O=c1[nH]c(=S)[nH]c2c1[C@H](C1CC1)O[C@H](CCc1ccccc1)C2	none (no result: Cycloheximide cs, SARS PLP yeast, Shiga inhibitor, AmpC no deterg, AmpC inh detg)
COC(=O)C1=C(c2c(C)noc2C)C[C@@H]2CC[C@H]1N2C(=O)NCc1ccc(C(F)(F)F)cc1	none (no result: Cycloheximide cs, Shiga inhibitor)
O=C(N1CCCC1)C12CC3CC(CC(C3)C1)C2	SARS PLP yeast inconclusive
COc1cc(/C=N/OCC(=O)NC2CCCCC2)ccc1OCc1ccccc1	Cycloheximide cs 55, Shiga inhibitor 152
COc1ccc(NC(=O)c2cccc(OC(F)F)c2)cc1Cl	Cycloheximide cs 39, Shiga inhibitor 131
Cc1ccc2nc(/C(C#N)=C\c3ccc([N+](=O)[O-])o3)[nH]c2c1	none
CCC(C)NC(=O)CCC(=O)NNc1nc2ccccc2c2nc(C)nn12 (stereo not drawn)	none
COc1cc(C2C3=C(CCCC3=O)Nc3ccc4ncccc4c32)ccc1O (stereo not drawn)	Cycloheximide cs 15
CC1CN(C(=S)SCCN2C(=O)CCC2=O)CC(C)O1 (stereo not drawn)	none
CCOC(=O)c1nnn(-c2nonc2N)c1CSc1nnc(N)s1	none
O=C(NNC1=C(C(=O)C(F)(F)F)CCC1)c1ccccc1O	Shiga inhibitor 37
CC(C)[C@H](NC(=O)N1CCn2c1nc1ccccc12)C(=O)N[C@@H](Cc1ccccc1)C(=O)O	SARS PLP yeast inconclusive
Cc1c(C(=O)Nc2ccc(Cl)cn2)oc2ccccc12	AmpC inh detg inconclusive
COc1ccc(CSc2n[nH]c(C)n2)cc1Br	none
COc1ccc(CN(C)C(=O)c2ccc3c(=O)n4c(nc3c2)CCC4)cc1	Cycloheximide cs 44, Shiga inhibitor 110
CCc1ccc(S(=O)(=O)Nc2cc(SCC(=O)O)c(O)c3ccccc23)cc1	Shiga inhibitor 29.7, AmpC inh detg inconclusive, AMA1 RON2 block inconclusive
CN(C)CCCNC(=O)c1cc(Br)ccc1O	none
COc1cc2c(cc1OC)CN(Cc1cc(=O)oc3cc(C)c(C)cc13)CC2	none
COC(=O)c1ccc(C(=O)Nc2ccc(F)cc2)cc1	none (no result: Cycloheximide cs, Shiga inhibitor)
Nc1c(C(=O)Nc2ccccc2F)sc2nc(-c3cccnc3)ccc12	none
CCOc1ccc(N(CC)S(=O)(=O)N2CCCC(C(=O)Nc3ccc(OC)c(Cl)c3)C2)cc1 (stereo not drawn)	none (no result: Cycloheximide cs, SARS PLP yeast, Shiga inhibitor, AmpC no deterg, AMA1 RON2 block)
CCOC(=O)COc1ccc(S(=O)(=O)Nc2ccc3c(c2)OCCO3)cc1	Cycloheximide cs 18
CCS(=O)(=O)N1Cc2ccccc2CC1C(=O)Nc1nc2ccccc2s1 (stereo not drawn)	Cycloheximide cs 43, Shiga inhibitor active
CCOC(=O)c1ccc(Nc2nc(N3CCOCC3)nc(N3CCOCC3)n2)cc1	none
O=C(NCCCCc1ccccc1)Nc1ccc(F)cc1F	none
Fc1cccc(F)c1/C=N/Nc1ccccn1	Cycloheximide cs 50, Shiga inhibitor 95, AmpC inh detg inconclusive
